Hits are enriched below; roughly 1% of the tested compounds scored in any of these assays.
FadD28 FP inh: inhibitors of Mycobacterium tuberculosis FadD28 bisubstrate binding. actives 0.22% (n = 360,000). FadD28 bisubstrate probe binding, fluorescence polarization. AID 588549. inhibition, % at 12.5 µM; in the data active = inhibition above about 8.5%, passing the limit was not always enough
Y pestis TopoI: inhibitors of Yersinia pestis topoisomerase I. Y. pestis Topo-I cleavage product accumulation, plate reader. activity, % at 10 µM. actives 0.064% (n = 360,000); in the data active = activity above about 50%, passing the limit was not always enough
TcdB GH inh: blocks C. difficile toxin B glycohydrolase activity | TcdB glycohydrolase enzymatic assay, plate reader | inhibition, % at 9.99 µM | actives 0.24% (n = 350,000); in the data active = inhibition above about 10%
Mtb BioA inh: inhibitors of Mycobacterium tuberculosis BioA enzyme. purified M. tuberculosis BioA enzyme, plate reader. inhibition, % at 9.99 µM. actives 0.096% (n = 360,000); in the data active = inhibition above about 40%
VHR inh abs: DUSP3 (human) phosphatase inhibition | P51452 | actives 0.52% (n = 290,000) | inhibition, % at 13.3 µM | recombinant VHR phosphatase, pNPP absorbance; in the data active = inhibition above about 50%
MazF activator: activators of E. coli MazEF toxin-antitoxin RNase; AID 504720; P0AE70; FAM/BHQ RNA-DNA oligo cleavage fluorescence, 5 h; actives 0.32% (n = 350,000); activation, % at 20 µM; in the data active = activation above about 50%
* marks the source's active call; other numbers are inactive results; nt = no result shown.

SMILES	FadD28 FP inh	Y pestis TopoI	TcdB GH inh	Mtb BioA inh	VHR inh abs	MazF activator
COc1ccccc1C(=O)Nc1cc(Cl)ccc1O	-1	17	nt	-3	26	4
CCOc1ccccc1N1CCN(C2=C(NS(=O)(=O)c3cccs3)C(=O)c3ccccc3C2=O)CC1	14*	3	nt	-3	25	11
c1ccc(-c2nnc(OCC3CCCO3)c3ccccc23)cc1 (stereo not given)	1	15	11*	7	21	2
O=C1CC(=O)N(Cc2ccco2)C(=S)N1	29*	-8	nt	0	12	-31
COc1cc(/C=C/c2sc3ccccc3[n+]2CCCS(=O)(=O)[O-])ccc1O	-19	6	10*	nt	38	-80
CCOC(=O)N1CCN(c2nc3ccccc3nc2C(C#N)C(=O)NCCc2ccccc2)CC1 (stereo not given)	-1	1	1	-8	13	-50
CC(=O)Nc1ccc(NC(=O)CCN2C(=O)c3ccccc3C2=O)cc1	-1	-1	2	-4	10	-2
C(=N\NC1=Nc2cccc3cccc1c23)/c1ccccc1	0	-5	nt	nt	2	509*
Cc1ccc2c(Cl)c(C)c(N3CCCCC3)nc2n1	-1	50*	nt	nt	4	0
Cc1ccc(NC(=O)CN2C(=O)S/C(=C/c3ccc(-c4cc(C(=O)O)ccc4C)o3)C2=O)cc1C	14*	15	nt	0	29	75*
O=C(CSCCO)Nc1ccc([N+](=O)[O-])cc1	-4	3	-1	1	52*	5
C[C@@H]1CN([C@H](C)CO)S(=O)(=O)c2ccc(C#CCN(C)C)cc2O[C@H]1CN(C)Cc1ccccc1F	nt	nt	0	-2	nt	nt
O=C(Nc1ccccc1)Nc1cccc(-c2nnco2)c1	-1	-4	-2	-1	53*	2
CCCNC(=O)N1CC2(C1)CN(C(=O)c1ccncc1)[C@H](CO)c1[nH]c3cc(OC)ccc3c12	nt	nt	1	nt	nt	nt
O=[N+]([O-])c1ccc(NC(=S)N2CCCC2)cc1	-2	11	0	0	51*	7
Cc1ccc(-c2nc(-c3ccncc3)no2)cc1C	-1	5	0	-1	59*	15
CCc1[nH]nc(C(=O)N2CCCC(C(=O)c3cccc(C(F)(F)F)c3)C2)c1C (stereo not given)	-1	6	1	-2	52*	-9
O=C1N=C(N2CCOCC2)S/C1=C/c1ccc(-c2ccccc2Cl)o1	0	8	nt	-3	0	107*
Cc1noc(C)c1NC(=O)N(C)C[C@H]1Oc2ccc(NC(=O)Cc3cn(C)c4ccccc34)cc2C(=O)N([C@H](C)CO)C[C@@H]1C	nt	nt	1	-1	nt	nt
CCCc1nc(SCC(=O)Nc2nccs2)c2ccccc2n1	1	0	1	-6	26	13
COc1cccc(OCc2nnc(SCc3cc(=O)[nH]c4ccccc34)o2)c1	-4	47	1	nt	-8	3
COc1ccc2oc(C(=O)OCC(=O)Nc3cc(S(=O)(=O)N4CCOCC4)ccc3C)c(C)c2c1	-3	21	0	nt	nt	61*
Cc1ccc(N2C(=O)NC(=O)/C(=C\c3cccn3C(C)(C)C)C2=O)cc1	0	-1	2	nt	26	-29
CCC(=O)N(C)C[C@H]1Oc2ncc(C3=CCCC3)cc2C(=O)N([C@@H](C)CO)C[C@H]1C	nt	nt	-1	-3	nt	nt
Cc1noc(C)c1S(=O)(=O)N(C)C[C@@H]1OCCCC[C@H](C)Oc2ccc(NC(=O)Nc3ccc(F)cc3)cc2C(=O)N([C@H](C)CO)C[C@H]1C	nt	nt	0	-1	nt	nt
COc1ccccc1-n1c(CCC(=O)O)ccc1-c1ccccc1	-2	-15	11*	2	15	5
CS(=O)(=O)c1nc(S(=O)(=O)c2ccc(Cl)cc2)c(N2CCC(C(N)=O)CC2)s1	3	9	-1	-1	-5	5
CCNC(=S)NCCN1CCCCC1	2	0	nt	-1	4	123*
O=C(C[C@@H]1CC[C@@H]2[C@H](COC[C@@H](O)CN2C(=O)Nc2cccc(F)c2)O1)NCc1ccccc1Cl	nt	nt	0	4	nt	nt
O=C(NO)c1cc(OCC(F)(F)F)ccc1OCC(F)(F)F	-1	5	nt	-1	23	3

Source: PubChem (several laboratories)
